Screening data (PubChem BioAssay)
Shown are actives, neighbours in structure and some others; about 3.2% of the full set was active somewhere.
rCAG RNA binder – r(CAG) repeat RNA binding. TO-PRO-1 dye displacement fluorescence. inhibition, % at 3 µM. 370,000 tested, 1.3% active. AID 651821;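 active = inhibition above the plate cutoff, the mean of all test compounds on that plate plus 3 SD, cut at about 35% in these data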;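 note: 0% = DMSO alone and 100% = 100 µM mitoxantrone as full dye displacement; higher means more dye released from RNA so lower well fluorescence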
DSG3 Ab inh – human desmoglein-3 autoantibody binding inhibition. binding (percent of control), % at 10 µM. AID 588358. DSG3-coupled beads, scFv-anti-DSG3-GFP binding, flow cytometry; hits give low values. P32926. 310,000 tested, 0.48% active;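 active = binding more than 3 SD below its plate's average and above zero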;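 note: hits lower antibody fragment binding to DSG3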
NadD inh – NadD (S. aureus) enzyme inhibition; purified NadD enzyme, colorimetric absorbance read-out; inhibition, % at 20 µM; 360,000 tested, 0.78% active; AID 602399; in the data active = inhibition above about 26%
DAGLB inh – diacylglycerol lipase beta (human) inhibition; Q8NCG7; HEK293T DAGLB membrane lysate, EnzChek fluorogenic substrate; inhibition, % at 5.17 µM; 340,000 tested, 0.059% active; in the data active = inhibition above about 34%;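 note: 0% = enzyme with vehicle and 100% = wells lacking enzyme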
MsrA inh – inhibitors of bovine MsrA | purified bovine MsrA, absorbance read-out | inhibition, % at 15.5 µM | 360,000 tested, 0.75% active; in the data active = inhibition above about 4.5%;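 note: 0% = vehicle wells with enzyme and 100% = reference inhibitor wells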
bovine MsrA act – activates bovine MsrA enzyme. purified bovine MsrA, absorbance read-out. activation, % at 10.6 µM. 360,000 tested, 0.3% active. AID 602163; in the data active = activation above about 7.5%;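 note: 0% = vehicle and 100% = reference activator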
NadD conf – confirmation of Staphylococcus aureus NadD inhibitors; inhibition, % at 20 µM; 2,000 tested, 13% active; purified S. aureus NadD, colorimetric enzyme assay; AID 624309; shares compounds with NadD inh; in the data active = inhibition mostly above about 42%, no sharp cut-off; inactive = mostly below about 42%
* = called active by the depositor; nt = not tested or not shown.

SMILES	rCAG RNA binder	DSG3 Ab inh	NadD inh	DAGLB inh	MsrA inh	bovine MsrA act	NadD conf
COc1ccc(CC(=O)Nc2c3c(nn2-c2cccc(Cl)c2)CS(=O)(=O)C3)cc1	7.7	99.5	2.2	-1.8	1.3	-2.8	nt
COC(=O)CNc1nc(Cl)nc(Nc2ccc(C)cc2)n1	-2.1	101.2	-2.3	-1.6	0.0	-7.5	nt
Cc1ccc(-c2csc(N3CCN(S(=O)(=O)c4ccc5c(c4)NC(=O)CO5)CC3)n2)cc1	5.6	102.9	38.7*	-1.5	-0.4	-2.1	8.1
C#CCn1c(=NC(=O)c2sc3ccccc3c2Cl)sc2cc(S(N)(=O)=O)ccc21	-1.8	108.9*	39.0*	3.5	4.4	-5.0	-7.3
Cn1cccc1CC(=O)NN=Cc1cccc(F)c1	7.8	nt	nt	nt	nt	nt	nt
COC(=O)c1ccc(Nc2nc3ccc(C)cc3n3cnnc23)cc1	1.5	87.9	-3.9	-1.1	0.7	-1.3	nt
CC(C)c1ccc(NC(=O)C2(C)Cc3c(-c4cccc(C(N)=O)c4)ccnc3O2)cc1 (stereo not drawn)	2.0	nt	-6.6	nt	1.5	-0.9	nt
S=c1nc[nH]c2c1sc1nc(N3CCOCC3)c3c(c12)CCCC3	9.8	nt	32.8*	-0.1	0.5	-3.5	-2.0
Cc1ccc(S(=O)(=O)N2CCN(c3ncnc4scc(-c5ccc(F)cc5)c34)CC2)cc1	2.3	96.0	37.3*	-3.7	0.2	-2.8	13.8
CCN(CC)C(=O)COC(=O)c1cc(-c2ccco2)nc2ccccc12	14.8	111.6	31.2*	0.5	0.9	1.3	21.3
COc1cccc(S(=O)(=O)N(C)C[C@H]2Oc3cc(Br)ccc3S(=O)(=O)N([C@@H](C)CO)C[C@H]2C)c1	4.7	108.0	-4.6	-1.9	-0.3	-2.5	nt
COc1cc(OC)cc(C2=Cc3ccccc3C(CC(=O)c3ccco3)N2c2ccc(-c3cccnc3)cc2)c1 (stereo not drawn)	13.8	nt	34.9*	nt	2.5	-3.2	36.2
O=C(CN1C(=O)CCSc2ccccc21)Nc1ccc(Cl)c(Cl)c1	6.3	nt	nt	nt	nt	nt	nt
CN(C)c1cccc(N=C2C=C(N3CCOCC3)CC(C)(C)C2)c1	-4.4	114.5	16.2	1.2	3.1	-4.7	nt
CNc1ccc(Br)cc(C(=O)/C=C/c2ccc3c(c2)OCO3)c1=O	32.8	88.7	40.1*	8.8	1.2	-5.3	20.4
Cc1ccc(OCC(=O)Nc2ccc(S(=O)(=O)Nc3cc(C)nc(C)n3)cc2)c(C)c1	16.6	107.8	7.4	1.1	-1.0	0.9	nt
CN(CCCn1ccc(NC(=O)OCc2ccccc2)nc1=O)CCc1ccccn1	0.1	nt	6.4	-0.9	-1.5	-2.3	nt
Cc1ccc(S(=O)(=O)Nc2ccc(Nc3nccn4c(-c5cccc(OC(F)(F)F)c5)cnc34)cc2)cc1	15.0	nt	32.8*	nt	-0.1	6.2	52.5*
O=C(Cc1ccccc1)Nc1ccc(N2CCCC2)cc1	12.6	92.8	40.8*	7.4	2.1	-6.4	16.6
CNc1ncc(C(=O)c2ccc(Cl)c(Cl)c2)s1	0.5	92.6	-1.2	-1.1	2.2	-4.0	nt
Nc1[nH]c(C(=O)c2ccc(Br)cc2)c(-c2ccc(Br)cc2)c1C(=O)NCCc1c[nH]c2ccccc12	11.0	nt	50.0*	nt	-0.5	-0.1	38.9
CS(=O)(=O)c1ccc2nc(NC(=O)c3cccc([N+](=O)[O-])c3)sc2c1	19.2	110.5	0.0	0.1	4.3	-11.9	nt
O=C1NC[C@H](Cc2ccccc2)N(C[C@H]2CCCN2C[C@H](Cc2ccc(O)cc2)N2C[C@H](Cc3ccc(O)cc3)N(CC3CCCCCC3)C(=O)C2=O)C1=O	7.6	98.9	32.8*	7.4	0.8	-1.0	34.2
CCOC(=O)[C@]12CCCC=C1N(Cc1ccco1)C(=O)[C@H](CC(=O)NCCCCc1ccccc1)C2	1.2	nt	-0.4	nt	-0.4	-1.3	nt
COc1ccc([C@@H]2CC(=O)[C@@H]3CN(S(=O)(=O)c4ccc(Cl)cc4)[C@H](c4ccc(C)cc4)C[C@@H]3N2S(=O)(=O)c2ccccc2)cc1	15.0	nt	30.3*	nt	0.5	-8.2	7.9
SMILES	rCAG RNA binder	DSG3 Ab inh	NadD inh	DAGLB inh	MsrA inh	bovine MsrA act	NadD conf
Cc1ccc(-c2nc(C3CCCN(S(=O)(=O)c4cccs4)C3)no2)cc1 (stereo not drawn)	3.1	nt	nt	nt	nt	nt	nt
CCOC(=O)[C@]12CCCC=C1N(CCCOC)C(=O)[C@@H]2CC(=O)N1CCN(C(=O)c2ccco2)CC1	0.3	nt	nt	nt	nt	nt	nt
CC1CCc2c(sc3nc(CN4CCOCC4)nc(N4CCc5ccccc5C4)c23)C1 (stereo not drawn)	-0.3	112.6	36.8*	1.4	-0.3	1.9	18.2
CN(C(=O)COC(=O)CSc1ccc([N+](=O)[O-])cc1)c1ccccc1	0.3	101.3	-3.0	-1.3	0.9	-10.7	nt
O=C(Nc1ccc(Cl)c(Cl)c1)Nc1ccc(N2CCCC2)c(S(=O)(=O)Nc2ccccc2Cl)c1	33.1	88.5	31.0*	-1.1	0.8	-4.8	36.4
Cc1ccccc1OCc1nnc(SCC(=O)Nc2ccc3nc(SCC(=O)Nc4ccccc4)sc3c2)n1C	11.2	88.1	32.3*	1.4	1.5	-7.2	3.3
Cc1ccc(NC(=O)c2ncn(CCCN(CCCn3cnc(C(=O)Nc4ccc(C)c(C)c4)n3)Cc3ccc4[nH]ccc4c3)n2)cc1C	10.4	109.9	38.7*	1.6	0.8	0.8	31.7
CCC(C)C(=O)Nc1nc(C)c(-c2csc(Nc3cc(Cl)ccc3OC)n2)s1 (stereo not drawn)	31.9	100.3	32.4*	0.0	0.1	-2.4	13.1
Cc1cccc2cc(COC(=O)C3CCCO3)c(=O)[nH]c12 (stereo not drawn)	-1.6	99.4	-8.4	0.4	0.7	2.9	nt
C[C@@H]1CN([C@@H](C)CO)C(=O)c2c(c3ccccc3n2C)-c2ccccc2CO[C@H]1CN(C)S(=O)(=O)c1ccc(C#N)cc1	15.5	104.4	0.4	-4.0	0.1	-2.9	nt
C=CCN1[C@H](C#N)[C@@H](c2ccc(C#Cc3cccnc3)cc2)[C@H]1CO	3.6	nt	nt	nt	nt	nt	nt
COC(=O)CCCn1cc(CN2CC(N3CCN(Cc4cccc(C)c4)CC3)CS2(=O)=O)nn1 (stereo not drawn)	0.6	nt	-5.8	nt	-0.7	-0.8	nt
Cc1ccc(/C=c2\sc3nc(-c4ccccc4Br)nn3c2=O)o1	27.0	106.1	26.4*	0.7	2.2	-0.4	9.5
COc1ccc(C2C(C#N)=C3NC(=O)c4c(sc5c4CCCCC5)N3C3=C2C(=O)CC(C)(C)C3)cc1 (stereo not drawn)	15.1	nt	61.2*	19.6	0.5	-4.5	24.8
Cc1nonc1NC(=O)CSc1nc2cc(Cl)ccc2c2c1CCCC2	nt	100.3	30.4*	-0.2	nt	-4.4	12.1
Cc1cccc(/C=N/NC(=O)c2cc(-c3cccnc3)nc3c2c(C)nn3-c2ccccc2)c1	2.9	114.9	36.5*	-1.3	-1.3	-4.1	6.9
COc1ccc(OC)c(-c2csc(CCn3nc(C)cc3C)n2)c1	-0.2	101.2	-10.9	-0.5	-1.2	-2.6	nt
